Screening results as filed in PubChem BioAssay.
Only some compounds are listed: those with a hit (about 4.1% of all), similar ones and a draw of the others.
VHR inh abs = inhibitors of human VHR1 phosphatase (DUSP3); recombinant VHR phosphatase, pNPP absorbance; inhibition, % at 13.3 µM; 290,000 compounds, 0.52% hits; AID 1654; in the data active = inhibition above about 50%
Target sequence (P51452 whole entry, looked up): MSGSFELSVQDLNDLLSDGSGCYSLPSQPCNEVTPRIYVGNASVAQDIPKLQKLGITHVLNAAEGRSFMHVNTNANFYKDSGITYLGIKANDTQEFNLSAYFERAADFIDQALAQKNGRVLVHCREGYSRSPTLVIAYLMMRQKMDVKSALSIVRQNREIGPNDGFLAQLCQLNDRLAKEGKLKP
BoNT-F LC inh = inhibitors of Botulinum neurotoxin F light chain protease. Multiplex microsphere protease cleavage assay, flow cytometry. inhibition, % at 10 µM. 360,000 compounds, 0.22% hits. AID 588497; in the data active = inhibition above about 35%, passing the limit was not always enough; inconclusive = no clear call, values can overlap the other calls; note: plate controls were buffer without enzyme for full effect and enzyme alone for no effect
Anthrax LF prot = anthrax lethal factor protease inhibition. multiplex microsphere protease cleavage assay, LF. inhibition, % at 10 µM. 360,000 compounds, 0.12% hits. P15917; note: plate controls were buffer without enzyme for full effect and enzyme alone for no effect
BoNT-A LC inh2 = BoNT A light chain protease inhibition; 360,000 compounds, 0.17% hits; multiplex microsphere protease substrate cleavage, flow cytometry; inhibition, % at 10 µM; note: plate controls were buffer without enzyme for full effect and enzyme alone for no effect
Bead autofluor = counter-screen for toxin protease inhibitors: compound fluorescence | compound autofluorescence counterscreen, microsphere flow cytometry; stronger effect = higher value | fluorescence intensity (concentration not given with the values) | 360,000 compounds, 3.1% hits | AID 624483; in the data active = fluorescence intensity above about 16000; inconclusive = no clear call, values can overlap the other calls
MazEF act = activators of E. coli MazEF toxin-antitoxin RNase. P0AE70. FAM/BHQ RNA-DNA oligo cleavage fluorescence, 5 h. activation, % at 20 µM. 350,000 compounds, 0.32% hits; in the data active = activation above about 50%
Target sequence (P0AE70 whole entry, looked up): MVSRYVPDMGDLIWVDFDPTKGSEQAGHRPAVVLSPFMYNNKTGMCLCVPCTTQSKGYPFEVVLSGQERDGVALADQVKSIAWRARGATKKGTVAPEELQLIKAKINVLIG
* marks the source's active call; other numbers are inactive results; ? = inconclusive; . = no result given; + = active, no number. Cut-off read from the data, not from the text of the source, unless noted: active = inhibition above about 30%; inconclusive = no clear call, values can overlap the other calls; inactive = below that.

SMILES | VHR inh abs | BoNT-F LC inh | Anthrax LF prot | BoNT-A LC inh2 | Bead autofluor | MazEF act
Cc1ccc(-n2ncc3c(=O)n(CC#N)cnc32)cc1 | 15 | -2 | -1 | 0 | 20625* | -2
CS(=O)(=O)N(CC(=O)N1CCOCC1)c1ccc(Cl)cc1 | 10 | -12 | -13 | -1 | 4056 | 10
Cn1c(SCC(=O)N2CCCCC2)nnc1-c1ccc(S(=O)(=O)N2CCOCC2)cc1 | -10 | -5 | -4 | -3 | 17538* | 7
N#Cc1cnn(-c2ncnc3sc4c(c23)CCCC4)c1N | -14 | -17 | 0 | -1 | 5002 | -2
Cc1cc(NC(=O)c2cc3ccccc3oc2=O)no1 | 14 | 4 | 1 | -1 | 5403 | -4
O=S(=O)(c1ccccc1)c1nc(-c2ccco2)oc1NCCCN1CCOCC1 | -29 | 16 | -2 | 1 | 4174 | 10
Oc1c(C=C2N=c3ccccc3=N2)sc(=S)n1-c1ccc(F)cc1 | 13 | 19 | 34* | 54* | 2517 | 19
O=C(CSc1ccccc1)N1CCc2ccccc21 | 36 | -5 | -2 | 0 | 2916 | 10
O=C(CNC(=O)c1ccccc1)NCCc1ccc(O)c(O)c1 | 59* | 2 | 0 | 0 | 5442 | .
O=C1NC(=O)[C@]2(Cc3ccccc3N3CCN(c4ccccc4)CC32)C(=O)N1c1ccccc1 (stereo partly drawn) | 25 | -5 | -3 | -2 | 24028* | 7
O=C(COC(=O)CCCOc1ccccc1)NC1CCS(=O)(=O)C1 (stereo not drawn) | . | 4 | -4 | 2 | 4190 | -5
CCN1CCN(C(=S)NCCc2ccccc2)CC1 | 57* | 4 | -6 | 3 | 15356 | 6
Cc1cc(C)n(C(=O)c2c([N+](=O)[O-])c(C)nn2C)n1 | -3 | -4 | -1 | -4 | 24146* | 7
O=C(CCN1C(=O)/C(=C\C=C\c2ccccc2)SC1=S)Nc1ccc(C(=O)O)cc1 | 84 | 24 | 9 | 18 | 4578 | -15
Cc1nc2ccccc2c2oc(C(=O)NCCN3CCCCC3C)cc12 (stereo not drawn) | 8 | -14 | -5 | -2 | 13061 | 7
Cc1ccc(C2=NC(C)(C)NC2=O)cc1 | 19 | -2 | -6 | 0 | 9406 | 2
Cc1ccccc1NC(=S)N(CCN(C)C)C(C)c1ccccn1 (stereo not drawn) | -1 | 7 | -12 | 6 | 19817* | -4
CCCCC(=O)OCc1cn(-c2ccc(Cl)cc2)nn1 | 6 | 0 | -1 | 1 | 22405* | 2
CCc1ccc(OCCNC(=O)c2cc(SC)ccc2Cl)cc1 | 10 | -2 | 0 | 0 | 23443* | 2
Cc1ccc2cc(C(c3nnnn3C3CCCC3)N3CCOCC3)c(=O)[nH]c2c1C (stereo not drawn) | 25 | 3 | 14 | 1 | 9655 | 6
CCOCCCNS(=O)(=O)c1ccc2c(c1)oc(=O)n2CC(=O)OCC | 9 | -1 | -10 | 1 | 23318* | 1
CCCCOc1ccc(/C=N/NC(=S)Nc2cccc(C)c2C)cc1 | 19 | -9 | 3 | 0 | 5003 | -7
COc1ccc(C(=O)NCC2(c3ccccc3)CCOCC2)cc1[N+](=O)[O-] | -11 | -4 | 0 | 0 | 2436 | -2
COC(=O)c1cc(C(=O)OC)cc(N2C(=O)CC(NNC(=O)c3ccccc3Br)C2=O)c1 (stereo not drawn) | 25 | -8 | -8 | -6 | 17445* | 1
COc1cccc2cc(C(C)=O)c(=O)oc12 | -2 | -1 | 1 | -1 | 19894* | -1
SMILES | VHR inh abs | BoNT-F LC inh | Anthrax LF prot | BoNT-A LC inh2 | Bead autofluor | MazEF act
O=C(c1ccco1)N1CCN(Cc2nc3ccccc3c(=O)n2-c2ccc(F)cc2)CC1 | 15 | -1 | -9 | 1 | 22917* | 8
O=C(CCn1c2c(c3ccccc31)CCCC2)NNC(=O)c1ccc([N+](=O)[O-])cc1 | 16 | -2 | 0 | -1 | 2636 | 5
O=C(CCNS(=O)(=O)c1ccc(Cl)cc1)NCc1ccccn1 | 17 | -11 | -5 | -8 | 17910* | -15
C[C@@H]1CN(c2c(F)c(F)c3c(=O)c(C(=O)O)cn(C4CC4)c3c2F)C[C@H](C)N1 | 58* | -3 | -7 | -1 | 3856 | 7
O=C(CN1C(=O)NC2(CCCC2)C1=O)Nc1cc(C(F)(F)F)ccc1N1CCCCC1 | . | 4 | -3 | -1 | ? | -1
CCOc1ccc(CN2CCN(C(=O)c3cccc4ccccc34)CC2)cc1 | 2 | ? | -15 | 1 | 3058 | 4
O=C(O)c1ccc(Cl)c(NC(=O)C2CCCN2S(=O)(=O)c2cccc3nsnc23)c1 (stereo not drawn) | 15 | 0 | -3 | 0 | 20420* | -2
CN(C)c1nc(NCc2ccccc2)nc(SCC(=O)Nc2ccc(Cl)c(Cl)c2)n1 | -12 | -1 | 3 | 0 | 19687* | -5
COc1ccc(Br)cc1CNC(=O)Cn1nc(C)n2cccc2c1=O | 56* | 6 | -1 | 3 | 5252 | 8
COc1ccccc1NC(=O)c1ccc(S(=O)(=O)N2CCOCC2)cc1 | 18 | -4 | -5 | ? | 22270* | -6
CCOc1ccccc1C(=O)NC(C)c1ccc2c(c1)OCO2 (stereo not drawn) | -8 | 2 | 1 | 5 | 18046* | 2
COc1ccc(COC(=O)CN2C(=O)NC3(CCCC3)C2=O)cc1F | . | 6 | 1 | 0 | ? | 7
Cc1cccc(Cn2c(Sc3nc(C)cs3)nc3c2c(=O)[nH]c(=O)n3C)c1 | 32 | 4 | -3 | ? | 19241* | 2
CCN1C(=O)c2ccc(-c3nc4ccccc4c(=O)o3)cc2C1=O | 12 | 2 | 0 | 0 | 5692 | 9
O=C(OCC(=O)N1CCOCC1)c1ccc(Cl)nc1 | 14 | 3 | -4 | 1 | 22562* | 3
CCCc1nc2oc3c(NCc4ccccn4)ncnc3c2c2c1COC(C)(C)C2 | -28 | -18 | -3 | -1 | 3739 | 8
O=C1CN=C(c2cccs2)c2c(sc3c2CCCC3)N1 | 23 | -3 | -14 | -1 | 10334 | 0
Cc1ccc(C(=O)Oc2ccc(C(=O)COC(=O)c3cnccn3)cc2)cc1 | 33 | 2 | 0 | 0 | 16162* | 0
COc1ccc(CN2C[C@@H](CO)O[C@@H](n3cnc4c(NCc5ccncc5)ncnc43)C2)cc1 | . | -1 | 4 | 1 | 2766 | .
CCOc1cccc(=O)c2c(C)n(Cc3ccco3)c(C)c12 | -4 | 1 | -2 | 2 | 22022* | 13
Cc1cccc(OCCOC(=O)C2CCN(S(=O)(=O)c3cccs3)CC2)c1 | 9 | -16 | -6 | 0 | 2310 | -9
Cc1ccc2cccnc2c1NC(=S)NC(=O)c1ccccc1 | 18 | 1 | 2 | ? | 22969* | -2
O=[N+]([O-])c1ccc(N2CCN(C(=S)Nc3ccc(F)cc3)CC2)cc1 | 20 | -5 | 2 | 0 | 4242 | 2
CCOc1cc(C)c(-c2onc(C(F)(F)F)c2-c2csc(C)n2)c(O)c1 | 21 | 1 | -8 | 3 | 22729* | 5
Cc1cccc(NS(=O)(=O)c2ccc(Br)s2)n1 | 0 | 1 | 1 | 2 | 19822* | 3
